The whole screen tested about 330,000 compounds, of which about 4,200 (1.3%) were called active. About 6% were inconclusive and are not listed. Calls come from the whole dose curve; as a rule, active = well fitted activation curve with a large enough effect; inconclusive = small, poorly fitted or top-dose-only effect; inactive = no such curve, though single readings can be large or run the other way. Many of the other results were omitted from the sample, so actives are more common in it than they were.
Assay: qHTS screen for small molecules that induce genotoxicity in human embryonic kidney (HEK293T) cells expressing luciferase-tagged ELG1; note: nearly all actives have a fitted effect of over 60% in size; for activity change, positive = activation: % of control where 0% means no effect
Conditions: HEK293T ELG1-luciferase reporter, luminescence, 16 h; series mostly up to 46 µM; activity change, positive = activation: at the top concentration
How it was run: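 Genotoxic stress is detected as increased luminescence from luciferase-tagged ELG1 in HEK293T cells, measured with ONE-Glo after a 16 hr treatment at 37 °C.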
Potency is the fitted concentration of half-maximal effect.

Row | Structure (SMILES) | activity change, positive = activation | Potency
1 | COc1ccc(S(=O)(=O)N(C)C[C@@H]2Oc3ccc(NC(=O)Nc4c(C)noc4C)cc3C(=O)N([C@H](C)CO)C[C@@H]2C)cc1 | 3.81% (inactive) | –
2 | N#CC(Cc1cc2ccccc2n1S(=O)(=O)c1ccccc1)OCc1ccccc1 (stereo not given) | -2.05% (inactive) | –
3 | CCN(C(=O)COC(=O)c1ccccc1O)c1cccc2ccccc12 | -3.96% (inactive) | –
4 | COc1cc2ccccc2cc1C(=O)Nc1ccc(N2CCOCC2)cc1 | 16.1% (inactive) | –
5 | Cc1c(C(=O)Nc2ccccc2)sc2nc3n(c(=O)c12)CCCCC3 | 10.3% (inactive) | –
6 | CC(=O)Nc1ccccc1NC(=O)c1cc(C)cc(C)c1 | 0.5% (inactive) | –
7 | O=C(OCC(=O)N1CCN(c2ccccc2)CC1)c1ccc([N+](=O)[O-])s1 | -2% (inactive) | –
8 | Cc1cc(N)n2nc(-c3ccc(C(C)(C)C)cc3)cc2n1 | – | 0.411 µM (active)
9 | Cc1cccc(N2O[C@H]3C=CC2CCCC3)n1 | 7.05% (inactive) | –
10 | Cc1cc(C)cc(NS(=O)(=O)c2ccc(F)cc2)c1 | -4.39% (inactive) | –
11 | COc1cc(/C=C/C(=O)OCC(=O)NC2CC2)cc(OC)c1OC | 1.1% (inactive) | –
12 | CCOc1cccc(C(=O)Nc2cnn(Cc3ccccc3)c2)c1 | 4.75% (inactive) | –
13 | CC(=O)Nc1ccc(S(=O)(=O)NCCC(=O)N2CCN(c3ccccc3Cl)CC2)cc1 | -2.27% (inactive) | –
14 | CN(Cc1ccc(CNC[C@H]2O[C@@H](n3cnc4c(N)ncnc43)[C@H](O)[C@@H]2O)o1)S(C)(=O)=O | 0.515% (inactive) | –
15 | CC[C@]12c3[nH]c4ccc(OC)cc4c3CCN1C(=O)C(CC(=O)NCCN1CCOCC1)C[C@@H]2C(=O)N1CCN(C(=O)C2CC2)CC1 (stereo not given in full) | 6.98% (inactive) | –
16 | Cc1ccc(C(=O)Nc2ccccc2-c2ccccc2)cc1S(=O)(=O)Nc1ccccc1 | -9.23% (inactive) | –
17 | COc1ccc(C(CC(=O)c2ccccc2)S(=O)(=O)c2ccccc2)cc1 (stereo not given) | – | 18.4 µM (active)
18 | COc1ccc2nc(NC(=O)NC3CCCCC3)sc2c1 | 21% (inactive) | –
19 | O=C(CSCc1cccs1)N1CCCC1 | – | 16.4 µM (active)
20 | COC(=O)c1ccc(/C=C/c2c(-c3ccc(OC)cc3)sc3ccccc23)cc1 | 0.743% (inactive) | –
21 | CCSc1ccccc1C(=O)Nc1ccc2c(c1)OCO2 | 7.6% (inactive) | –
22 | O=C(NCCC(=O)N1O[C@@H]2C=C[C@H]1C2)OCC1c2ccccc2-c2ccccc21 | 5.79% (inactive) | –
23 | O=C(COc1ccccc1F)NNC(=O)c1cc(Br)ccc1Cl | -1.83% (inactive) | –
24 | COc1cc(SC)ccc1C(=O)Nc1nc(C)cs1 | – | 0.058 µM (active)
25 | CN(c1ccccc1)S(=O)(=O)c1ccc(C(=O)NCCc2ccccc2)cc1 | 13.5% (inactive) | –

Row | Structure (SMILES) | activity change, positive = activation | Potency
26 | Cc1ccc(NC(=O)C2CC2)cc1S(=O)(=O)N1CCOCC1 | -0.262% (inactive) | –
27 | COC(=O)[C@]1(Cc2ccccc2)N[C@H](CN(C)S(=O)(=O)c2ccc(F)cc2)[C@@H]2C(=O)N(Cc3ccccc3)C(=O)[C@@H]21 | -1.12% (inactive) | –
28 | CC[C@]12c3[nH]c4ccc(OC)cc4c3CCN1C(=O)C(CC(=O)NCc1ccco1)C[C@@H]2C(=O)N1CCN(C(=O)C2CC2)CC1 (stereo not given in full) | 3.89% (inactive) | –
29 | CCN(CC(=O)NCc1ccc(F)cc1)S(=O)(=O)c1ccc(Cl)s1 | -3.18% (inactive) | –
30 | O=C(COC(=O)CNC(=O)c1ccccc1F)NCC(F)(F)F | 4.54% (inactive) | –
31 | O=C(COC(=O)CN1C(=O)C2CCCCC2C1=O)Nc1ccc(F)c(F)c1F (stereo not given) | 1.33% (inactive) | –
32 | Nc1ccc(C(=O)NCc2ccccc2)cc1 | 3.4% (inactive) | –
33 | CS(=O)(=O)c1ccc(C(=O)NNC(=O)c2cccs2)cc1 | 1.1% (inactive) | –
34 | Cc1ccc(NC(=O)NC(=O)c2ccccc2)cc1F | 28.6% (inactive) | –
35 | Oc1ccc(/C=N/Nc2nc(-c3ccccc3F)nc3ccccc23)c(O)c1 | -11.4% (inactive) | –
36 | Cc1ccccc1N1CCN(CCCOc2ccc3c(C)cc(=O)oc3c2)CC1 | 0.148% (inactive) | –
37 | COc1cc(/C=C/C(=O)OCC(=O)NCCCc2ccccc2)ccc1O | 5.01% (inactive) | –
38 | CN1CCN(c2ccc(NC(=O)c3cc(Cl)c4c(c3)OCCO4)cc2)CC1 | 9.93% (inactive) | –
39 | O=c1c2ccccc2nc(N/N=C/c2ccccc2)n1O | 3.16% (inactive) | –
40 | O=c1c2ccccc2ncn1/N=C/c1ccccc1 | – | 3.66 µM (active)
41 | Cc1ccc(OCCCC(=O)N2CCOCC2)c(C)c1 | – | 20.6 µM (active)
42 | Cc1ccc(C(=O)c2c(NC(=O)c3ccncc3)sc3c2CCCC3)cc1 | -5.11% (inactive) | –
43 | CC(C)N(C(=O)[C@H]1C[C@H](CC(=O)NCCC2=CCCCC2)C(=O)N2CCc3c([nH]c4cc(CCC(=O)N(C)C)ccc34)[C@]12C)C(C)C | 3.22% (inactive) | –
44 | O=C(Cn1cnc2ccccc2c1=O)NNC(=O)c1ccccc1F | 0.474% (inactive) | –
45 | Cc1noc(C)c1NC(=O)Nc1cccc2c1O[C@H](CN(C)C(=O)Nc1ccccc1)[C@@H](C)CN([C@H](C)CO)C2=O | -0.827% (inactive) | –
46 | C=CC[C@@H](CC(=O)N[C@@H](CO)Cc1ccccc1)C(=O)N[C@H](COC(=O)[C@H](CC=C)CC(=O)OC(C)(C)C)Cc1ccccc1 | 10.3% (inactive) | –
47 | Cc1nn(C)cc1/C=N/NC(=O)c1sc2ccccc2c1Cl | 3.94% (inactive) | –
48 | COc1ccc(CN2C(CC(=O)Nc3cccnc3)c3ccc(C(F)(F)F)cc3S2(=O)=O)cc1 (stereo not given) | -0.505% (inactive) | –
49 | CC(C)N(C(=O)[C@H]1C[C@H](CC(=O)NC(C)(C)C)C(=O)N2CCc3c([nH]c4ccc(Cl)cc34)[C@]12C)C(C)C | -3.2% (inactive) | –
50 | Cc1nccn1CC(=O)N/N=C/c1ccc(O)c(O)c1 | 0.2% (inactive) | –

Row | Structure (SMILES) | activity change, positive = activation | Potency
51 | Cc1ccc2c(c1)NC(=O)[C@@]1(C)[C@@H](c3ccccc3)[C@H]3COc4ccc(Cl)cc4[C@@H]3N1C2=O | -1.37% (inactive) | –
52 | CNc1nc(Nc2ccc(C)c(Cl)c2)nc(N)c1[N+](=O)[O-] | – | 10.3 µM (active)
53 | Cn1c(=O)n(C)c2cc(S(=O)(=O)Nc3ccc(F)cc3)ccc21 | -3.07% (inactive) | –
54 | Cc1cccc(OCCC(=O)Nc2ccccc2C(N)=O)c1 | -2.38% (inactive) | –
55 | COC(=O)[C@]1(CC(C)C)N[C@H](c2ccc(SC3CCCCC3)cc2)[C@@H]2C(=O)N(C)C(=O)[C@@H]21 | -8.21% (inactive) | –
56 | CSCCC1NC(=O)N(CC(=O)Nc2cccc(S(=O)(=O)N3CCCCCC3)c2)C1=O (stereo not given) | -6.21% (inactive) | –
57 | O=C(Nc1ccc(Cl)cn1)c1ccc2c(c1)OCCO2 | – | 1.16 µM (active)
58 | Cc1ccc(NC(=O)COC(=O)C2CC2)cc1S(=O)(=O)N1CCOCC1 | -0.783% (inactive) | –
59 | C/C(=N\Nc1ccc(S(N)(=O)=O)cc1[N+](=O)[O-])c1cccs1 | 13.8% (inactive) | –
60 | COc1ccc(C(=O)Nc2ccccc2C(=O)N/N=C/c2ccc(O)c(OC)c2)cc1 | -12.2% (inactive) | –
61 | COc1cccc(C(=O)Nc2nc3ccc(S(C)(=O)=O)cc3s2)c1 | -11.7% (inactive) | –
62 | CC(=O)Nc1cccc(C(=O)OCC(=O)NCc2cc(C)c(O)c(C)c2)c1 | – | 14.6 µM (active)
63 | O=C(Nc1cccc(S(=O)(=O)Nc2ccc(Cl)cc2)c1)c1ccc2c(c1)OCCO2 | 4.3% (inactive) | –
64 | O=c1oc2ccccc2cc1-c1cn(-c2ccccc2)c(=S)[nH]1 | – | 0.0461 µM (active)
65 | Cc1ccc2nc(N3CCN(C(=O)c4ccco4)CC3)sc2c1 | 11.9% (inactive) | –
66 | Cc1cccc(OCC(=O)OCC(=O)Nc2ccc(Cl)cn2)c1 | -1.42% (inactive) | –
67 | Clc1cccc(N=C2NN=C(c3ccc4c(c3)OCCO4)CS2)c1 | – | 2.31 µM (active)
68 | O=C(C(=O)N1CCc2ccccc2C1)N1CCc2ccccc2C1 | 3.73% (inactive) | –
69 | O=C(COc1ccc2oc3c(c2c1)CCCC3)Nc1ccccn1 | – | 16.4 µM (active)
70 | C#CCOCCOCCOCCNc1nc(N2CCN(C(=O)[C@H](CO)n3cc([C@@H](N)C(C)C)nn3)CC2)nc(N2CCN(C(=O)[C@H](CCC(=O)O)n3cc([C@@H](N)[C@H](C)CC)nn3)CC2)n1 | 3.78% (inactive) | –
71 | COc1cc2c(cc1OC)/C(=C/C(=O)c1ccc(NC(C)=O)cc1)NCC2 | 9.13% (inactive) | –
72 | O=C(c1ccc(F)cc1)n1c(=S)nc2ccccn21 | – | 0.651 µM (active)
73 | NCCN1CCN2C(=O)CN(C(=O)c3ccccc3)CC12 (stereo not given) | -1.89% (inactive) | –
74 | CCSc1nnc(NC(=O)c2ccc(C)cc2)s1 | – | 1.64 µM (active)
75 | COc1ccc(OCC(=O)NNC(=O)C2CCC2)cc1 | 0.166% (inactive) | –

Row | Structure (SMILES) | activity change, positive = activation | Potency
76 | Cc1cc(Cl)c(S(=O)(=O)Nc2ccc3c(c2)OCCO3)cc1OCC(N)=O | – | 23.1 µM (active)
77 | O=C(Nc1ccon1)c1cccc(Cl)c1 | 0.203% (inactive) | –
78 | COc1ccc2oc(=O)c(C(=O)N3CCCc4ccccc43)cc2c1 | -9.84% (inactive) | –
79 | COc1ccc(S(=O)(=O)N(C)C[C@H]2Oc3ccc(NS(=O)(=O)c4cccs4)cc3CC(=O)N([C@H](C)CO)C[C@H]2C)cc1 | 3.98% (inactive) | –
80 | CC1(C)CN(c2ccc(-c3ccnc4ncnn34)cc2)C1=O | – | 12.6 µM (active)
81 | CN(CC(=O)O)C(=O)c1ccccc1 | 2.86% (inactive) | –
82 | Cc1cc(C(C)(C)C)n2nc(C)c(-c3ccccc3)c2n1 | -0.426% (inactive) | –
83 | CN(C(=O)CSc1cccc[n+]1[O-])C1CCCCC1 | 2.05% (inactive) | –
84 | O=C(CSc1nc2ccccc2c(=O)n1-c1ccccc1F)N1CCOCC1 | 8.89% (inactive) | –
85 | CC(C)NC(=O)Nc1cccc2c1O[C@@H](CN(C)S(=O)(=O)c1ccc(F)cc1)[C@@H](C)CN([C@H](C)CO)C2=O | 8.21% (inactive) | –
86 | CCCN=C1N(C)C[C@@H]2[C@@H]3C(=O)N(Cc4ccccc4)C(=O)[C@@H]3[C@](C)(C(=O)OC)N12 | 0.158% (inactive) | –
87 | COC(=O)[C@@]1(C)[C@H]2C(=O)N(Cc3ccccc3)C(=O)[C@H]2[C@H]2CN=C(SCC3CC3)N21 | 1.44% (inactive) | –
88 | O=C(Nc1nc2ccccc2s1)c1ccc2c(c1)OCO2 | – | 0.58 µM (active)
89 | CCC(C)N(C)C1CCN(C(=S)Nc2ccc(OC)cc2)CC1 (stereo not given) | -2.36% (inactive) | –
90 | O=C(NCCCn1ccnc1)c1cc(-c2ccccc2)on1 | – | 14.6 µM (active)
91 | COc1ccc(-c2[nH]nc(-c3ccccc3)c2-c2nc3ccccc3[nH]2)cc1 | -0.244% (inactive) | –
92 | COc1ccc(C)cc1Nc1nc(C)nc2c1oc1ccccc12 | 0.558% (inactive) | –
93 | COc1cccc(C(=O)Nc2cccnc2)c1OC | 1.69% (inactive) | –
94 | COc1ccc(C(=O)Nc2cc(S(=O)(=O)N3CCCC3)ccc2Cl)cc1 | -0.914% (inactive) | –
95 | Cc1cccc2c(=O)n3c(nc12)CCCCC3 | -4.76% (inactive) | –
96 | CSc1ccccc1NC(=O)c1cc(Cl)sc1Cl | -0.581% (inactive) | –
97 | CCOc1cccc(/C=C/c2ccc3ccccc3n2)c1OC(C)=O | – | 0.366 µM (active)
98 | C/C=C/c1ccc(OCC(=O)NNC(=O)CN(C)S(=O)(=O)c2ccc(C)cc2)c(OC)c1 | 0.0839% (inactive) | –
99 | COc1cc(N=Cc2c(O)[nH]c3ccccc23)cc(OC)c1OC | 0.123% (inactive) | –
100 | COc1ccccc1NC(=O)c1ccc(C)s1 | – | 11.6 µM (active)

Reference: PubChem BioAssay AID504466 (National Center for Advancing Translational Sciences (NCATS), 2011)
